High-throughput results from PubChem.
HT1080NT lethal: kills 2HG-producing HT-1080-NT fibrosarcoma cells. HT-1080-NT fibrosarcoma viability, CellTiter-Glo ATP luminescence, 48 h. Potency, µM (top dose mostly 46.1 µM), inactives show at the top dose activity, negative = less viability, most hits filed as cytotoxic. 1.6% of 360,000 active. AID 686970;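 further: NT is the 2HG producing partner of a matched IDH1 knockdown line; potency means the concentration at half of the fitted maximal effect; 0% = DMSO-treated cells and -100% = media-only wells without cells; nearly all actives have a fitted effect of over 55% in size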
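HT-1080-NT; 750 cells/well; 5% FBS RPMI; 48 h compound, 37 degrees C; CellTiter-Glo luminescence; curve fitting and curve-class assignment.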
TDP1 cell CPT: DT40-hTDP1 cell growth loss with CPT. chicken DT40 Tdp1-/-;hTDP1 cells + 20 nM CPT, ATP luminescence, 48 h. Potency, µM (titrated, usually from 46.2 µM), for inactives: top-dose activity change, negative = growth inhibition, usual class: inhibitors. 12% of 420,000 active. AID 686979; further: potency means the concentration at half of the fitted maximal effect; nearly all actives have a fitted effect of over 55% in size
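Chicken DT40 Tdp1-/- cells complemented with human TDP1, 400 cells/well, exposed to compounds plus 20 nM camptothecin for at least 48 h at 37 C; viability read as ATP content by CellTiter-Glo luminescence.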
TDP1 cell noCPT: qHTS for Inhibitors of human tyrosyl-DNA phosphodiesterase 1 (TDP1): qHTS in cells in absence of CPT. Potency, µM (highest dose often 46.2 µM), inactives show top-dose activity change, negative = growth inhibition, most hits filed as inhibitors. DT40 Tdp1-/- hTDP1 cells, no CPT, ATP luminescence, 48 h. 15% of 420,000 active; further: potency means the concentration at half of the fitted maximal effect; nearly all actives have a fitted effect of over 55% in size
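Growth of hTDP1-complemented DT40 Tdp1-knockout cells is measured by ATP luminescence after at least 48 hr compound exposure at 37 °C, with DMSO substituting for the 20 nM CPT used in the parallel screen.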
ELG1 DNA repair: blocks ELG1-dependent DNA repair in HEK293T cells; HEK293T ELG1-luciferase reporter, luminescence, 16 h; DNA damage induced by 5-fluorouridine; Potency, µM (top dose mostly 46.1 µM), without a hit: top-dose activity change, negative = inhibition, hits mostly inhibitors; 2.3% of 330,000 active; further: potency means the concentration at half of the fitted maximal effect; nearly all actives have a fitted effect of over 55% in size
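Luminescence from the luciferase reporter, measured 30 min after ONE-Glo reagent at room temperature, was the read-out. Beforehand, 2,000 cells per well were exposed for 16 hr at 37 °C to 5-fluorouridine together with compound or vehicle.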
HT1080 IDH1KD tx: HT-1080 IDH1 knockdown cell toxicity (counter line); 2% of 360,000 active; HT-1080 IDH1 knockdown viability, ATP luminescence, 48 h; Potency, µM (highest dose often 46.1 µM), for inactives: at the top dose activity, negative = toxicity, hits mostly cytotoxic;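 further: potency means the concentration at half of the fitted maximal effect; 0% = DMSO wells and -100% = cell-free medium wells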
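Using the IDH1-knockdown HT-1080 line run in the same batch and compound series as the NT line, viability after 48 h at 37 °C was determined by CellTiter-Glo luminescence and expressed as % activity.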
IL1B secr inh: blocks inflammasome-driven IL-1 beta release; AID 743279; 4.7% of 360,000 active; activity change, % at 57.5 µM; THP-1 LPS/ATP IL-1B secretion, AlphaLISA, 16 h; hits give low values; in the data active means activity change below about -50%; inconclusive means mostly about -30% to -49%
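Secreted IL-1B measured by AlphaLISA bead assay after 16 h compound exposure of THP-1 cells; compounds (final up to 57.5 uM) added 1 h before LPS (250 ng/mL) and ATP (1.25 mM) stimulation; lower signal means less secretion.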
An asterisk follows results filed as active; ? = inconclusive; / = no result shown; [ ] = remark or other dose. Sampled rows, rich in hits. Any-hit rate of the full collection: about 19%. Unless noted, the call rests on the fitted dose curve; in most records, active means well fitted curve in the direction sought with a large enough effect; inconclusive means small, poorly fitted or top-dose-only effect, or another doubt; inactive means no such curve, though single readings can be large; an effect the other way counts as inactive or inconclusive. Unless noted, on the % scale 0 is the no-effect control and ±100 the full control effect.

SMILES	HT1080NT lethal	TDP1 cell CPT	TDP1 cell noCPT	ELG1 DNA repair	HT1080 IDH1KD tx	IL1B secr inh
Cc1cc(C)cc(OCC(=O)Nc2cccc(-c3nc4ncccc4o3)c2)c1	10.7%	23.1µM*	20.6µM*	11.6µM*	10.9%	?
COc1nnnc2c1sc1nc(N3CCOCC3)c3c(c12)CC(C)(C)OC3	/	/	/	2.1%	/	/
CCCN(CCC)S(=O)(=O)c1cccc(-c2csc(C)n2)c1	-1.4%	?	18.4µM*	0.0%	0.6%	-54.9*
Nc1nonc1-n1nnc(C(=O)N/N=C/c2ccccc2)c1CSc1ccccc1	-3.7%	8.4%	-6.7%	-6.3%	-6.1%	7.7
CCCc1nc2ccc(Cl)cn2c1Cc1ccc(C)cc1	-17.5%	23.1µM*	23.1µM*	/	?	37.7
CCc1cc(/C(Cc2ccc3ccccc3n2)=N\O)c(O)cc1O	-9.6%	?	?	?	-8.2%	-101.3*
Cc1ccc(CNC(=O)CN(c2ccc(C(C)C)cc2)S(=O)(=O)c2c(C)noc2C)cc1	1.3%	-23.6%	?	?	5.7%	10.2
CN(c1ccc(Cl)cc1)c1cc(=O)n(C)c2ccccc12	?	12.6µM*	?	?	?	1.6
Cc1ccc(N2C(=O)Nc3ccc(Br)cc3C2(O)C(=O)NCCN(C)C)cc1C (stereo not drawn)	19.3%	10.2%	2.0%	-17.1%	9.2%	15.9
Cc1cc(C)n(-c2nc(NCCCO)c3c4c(sc3n2)CCCC4)n1	-6.4%	5.8µM*	4.11µM*	?	-3.6%	-18.4
COc1ccc(N=C2NN=C(c3c(C)[nH]c4ccccc34)CS2)cc1	?	?	23.1µM*	?	?	?
Cn1c(=O)c2c(ncn2Cc2cc(-c3ccccc3)no2)n(C)c1=O	-29.2%	?	25.9µM*	18.4µM*	2.9%[9.24 µM]	-0.2
CCCN1CN(Cc2ccco2)c2nc3ccccc3n2C1	-7.9%	14.6µM*	?	?	-7.0%	2.2
N#CN(Cc1ccccc1)Cc1ccccc1	3.6%	-21.8%	-12.3%	-6.7%	-3.6%	-63.9*
O=C(Nc1cccc(-n2cccn2)c1)C1CCCN(Cc2cccc(F)c2F)C1 (stereo not drawn)	-0.9%	23.1µM*	20.6µM*	?	-5.1%	8.9
C[C@H]1CN([C@@H](C)CO)C(=O)Cc2cc(NC(=O)C3CC3)ccc2O[C@H]1CN(C)Cc1ccc(C(=O)O)cc1	11.1%	-34.7%	-2.7%	0.0%	12.9%	-6.2
Cc1ccc(NC(=O)/C=C/c2ccco2)cc1F	/	7.31µM*	9.2µM*	/	/	/
CCC(=O)Nc1ccc2nc(SCCOc3ccccc3)sc2c1	/	-20.4%	-23.0%	/	/	/
Cc1cc(N2CCN(C(C(=O)NC3CCCC3)C(C)(C)C)CC2)c2ccccc2n1 (stereo not drawn)	?	?	11.6µM*	/	?	-7.2
COc1ccc(Cl)cc1NC(=O)c1cccc(-n2cnnn2)c1	-0.4%	-1.9%	0.4%	-19.0%	-0.7%	-9.0
CCCNC(=O)c1c(O)c2cccc3c2n(c1=O)CCC3	-1.9%	-1.5%	6.8%	6.5%	4.1%	-3.0
COc1ccc(Cc2nnc(NS(=O)(=O)c3ccc([N+](=O)[O-])cc3)s2)cc1	-18.7%	-9.7%	-13.7%	11.2%	-0.7%	18.3
Cc1ccccc1Cn1cc(NC(=O)c2cc3nc(-c4ccco4)cc(C(F)(F)F)n3n2)cn1	-22.0%	?	?	6.51µM*	-19.5%	-4.8
COc1nc(C)cc(C)c1S(=O)(=O)c1ccccc1	-4.1%	-0.2%	-1.7%	-4.3%	2.3%	11.8
Cc1ccc2c(CN(C)Cc3cccc(F)c3)cc(=O)oc2c1C	-20.4%	?	?	?	-19.2%	6.1
SMILES	HT1080NT lethal	TDP1 cell CPT	TDP1 cell noCPT	ELG1 DNA repair	HT1080 IDH1KD tx	IL1B secr inh
CCc1ccc(N(C(=O)c2ccoc2C)C(C(=O)NC2CCCC2)c2ccc(OC)cc2)cc1 (stereo not drawn)	16.9%	23.1µM*	18.4µM*	-8.8%	0.0%	?
C=CCN(C(=O)c1csnn1)C(C(=O)NC1CCCCC1)c1ccc(F)cc1 (stereo not drawn)	2.2%	-0.6%	-2.9%	-0.4%	-1.2%	12.3
COc1cc(OC)cc(C(=O)Nc2cc3c(cc2N2CCOCC2)n(C)c(=O)n3C)c1	/	-14.1%	-18.0%	/	/	/
O=C(NCCCNc1ccnc2cc(Cl)ccc12)c1ccccc1F	-18.9%	?	?	-13.5%	-2.3%	-25.1
CCC(=O)N1CCCC(C(=O)NCc2ccc(C(C)C)cc2)CC1 (stereo not drawn)	0.3%	5.9%	-7.3%	/	0.1%	29.0
CCOC(=O)N1CCc2c(sc(NCc3sccc3C)c2C(=O)Nc2cc(OC)ccc2OC)C1	/	-3.6%	-22.7%	/	/	/
Cc1ccc(-c2nnc(Nc3ccc(CC(N)=O)cc3)c3ccccc23)cc1S(=O)(=O)NCCO	0.6%	-5.3%	12.4%	0.5%	3.1%	7.0
COc1ccccc1NC(=O)Nc1ccccc1C(N)=O	15.2%	?	-8.0%	?	5.8%	7.5
Cc1ccc(C)c(NC(=S)NNC(=O)c2sccc2C)c1	8.91µM*	-8.6%	-11.3%	?	?	17.5
C[C@@H](C(=O)NCc1c(F)cccc1Cl)N1C(=O)N2CCc3c([nH]c4ccccc34)[C@@]2(C)C1=O	-8.1%	18.4µM*	20.6µM*	?	-7.6%	-11.8
Cc1ccc(-c2cn3nc(N4CCC(C(=O)Nc5ccccc5C)CC4)sc3n2)cc1	/	-30.0%	?	/	/	/
CN(C)Cc1c(O)ccc2ccccc12	2.9%	?	?	6.7%	-2.8%	0.0
COCCN(Cc1nc2ccccc2c(=O)[nH]1)C(=O)COc1ccccc1-c1ccccc1	-19.1%	?	23.1µM*	?	?	-67.6*
Cc1ccc(C(=O)OCC(=O)Nc2ccc(C)c(S(=O)(=O)N3CCCCC3)c2)o1	-2.3%	-28.5%	?	/	4.4%	-10.0
CCn1cc(S(=O)(=O)c2ccc(C)cc2)c(=O)c2cc(F)c(N3CCN(C)CC3)cc21	-1.1%	-8.8%	-12.1%	1.1%	-0.6%	3.7
Cc1ccc(S(=O)(=O)Nc2ccc3c(c2)C(=O)N([C@@H](C)CO)C[C@@H](C)[C@@H](CN(C)S(=O)(=O)c2ccccc2)OCCCC[C@H](C)O3)cc1	-13.6%	8.2µM*	10.3µM*	/	-3.2%	-8.9
